Rows were chosen to be rich in hits. Some 31% of all compounds tested hit in one or more screens of this group.
CYP2C9 activ – human CYP2C9 activators, primary screen, biochemical, luminescence; 96,000 tested, 1.4% active; recombinant CYP2C9, luciferin-H conversion; stronger effect = higher value; factor 1 = untreated enzyme, 0 = blocked; activation factor at 5 µM; Cytochrome P450 2C9 (Homo sapiens), P11712; AID 1024, 2008;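 active means activation factor of 2 or more for CYP2C9 at a 5 µM dose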
PLAP act – PLAP enzyme activators, biochemical, luminescence, HTS; purified PLAP enzyme, luminescent substrate read-out; stronger effect = higher value; activation fold at 20 µM; Alkaline phosphatase, placental type (Homo sapiens), P05187; 96,000 tested, 1.2% active; in the data active means activation fold above about 2
CYP2C9 inhib – blockers of cytochrome P450 2C9 activity – biochemical, luminescence, ADME assay, primary screen; P11712; CYP2C9 Supersomes, luciferin-H conversion; inhibition, % at 5 µM; 96,000 tested, 20% active; AID 777, 2007;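 active means blocking of liver enzyme CYP2C9 beyond about 50% at 5 µM, limit read from the data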
CYP2C19 activ – human CYP2C19 activators, primary screen, biochemical, luminescence | Cytochrome P450 2C19 (Homo sapiens), P33261 | recombinant CYP2C19, luciferin-H EGE luminescence; stronger effect = higher value; 0 = fully inhibited enzyme, 1 = untreated enzyme | activation factor at 5 µM | 96,000 tested, under 10 active;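 active means activation factor of at least 2 at 5 µM in the primary screen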
Target sequence (P33261 whole entry, looked up): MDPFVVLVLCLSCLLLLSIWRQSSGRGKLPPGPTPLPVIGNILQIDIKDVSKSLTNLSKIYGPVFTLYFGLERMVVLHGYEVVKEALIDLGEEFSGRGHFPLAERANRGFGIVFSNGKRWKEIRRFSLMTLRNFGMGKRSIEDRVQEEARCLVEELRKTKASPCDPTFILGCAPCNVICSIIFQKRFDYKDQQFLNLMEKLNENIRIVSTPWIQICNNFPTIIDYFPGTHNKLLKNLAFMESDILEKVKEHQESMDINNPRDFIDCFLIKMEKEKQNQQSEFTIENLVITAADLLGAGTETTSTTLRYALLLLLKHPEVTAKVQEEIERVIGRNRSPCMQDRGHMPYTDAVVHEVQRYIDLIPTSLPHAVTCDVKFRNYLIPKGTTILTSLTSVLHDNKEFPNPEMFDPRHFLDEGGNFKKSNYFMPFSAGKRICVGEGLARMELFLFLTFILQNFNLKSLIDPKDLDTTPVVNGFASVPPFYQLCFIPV
CYP2C19 inh – blockers of cytochrome P450 2C19 activity – biochemical, luminescence, ADME assay, primary screen; P33261; CYP2C19 Supersomes, luciferin-H EGE luminescence, 30 min; inhibition, % at 5 µM; 96,000 tested, 21% active; AID 778, 2007;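 active means CYP2C19 inhibition above a set limit at 5 µM in the primary screen, cut at about 50% in these data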
A number is an active result; 0 = inactive; - = no result shown.

SMILES	CYP2C9 activ	PLAP act	CYP2C9 inhib	CYP2C19 activ	CYP2C19 inh
COc1ccc(OC)c(-c2cn(S(=O)(=O)c3ccccc3)nc2N)c1	0	0	0	0	0
CCCCn1nnnc1NCc1ccc(N2CCCC2)cc1	0	0	71.3	0	0
O=c1oc(-c2ccc(Br)o2)nc2ccccc12	0	0	0	0	76.7
N#Cc1cc(-c2ccc(Cl)cc2)cnc1Sc1ccc(F)cc1	0	0	0	0	0
CCN(CC)S(=O)(=O)c1ccc(-c2nnc(SCC(=O)Nc3ccc(OC)c(OC)c3)o2)cc1	0	0	70	0	0
CCCNS(=O)(=O)c1ccc(OCC(=O)OC)cc1	0	0	56.1	0	52.6
O=S(=O)(Nc1ccc(Cl)c(C(F)(F)F)c1)c1cnc[nH]1	0	0	99.2	0	95.7
Cc1cc(-c2nc3c4c5c(sc4[nH]c(=O)n3n2)CCC5)c(C)o1	0	0	51	0	0
CCOC(=O)c1cnc(SC2CC(=O)N(c3ccc(C)cc3)C2=O)nc1N (stereo not drawn)	0	0	0	0	0
N#Cc1cn(Cc2cccc(Cl)c2)c2ccccc12	0	0	93	0	93
COC(=O)C(Cc1cncn1COCc1ccccc1)NC(=O)OC(C)(C)C (stereo not drawn)	0	0	0	0	0
COc1ccc(CCNC(=O)CSc2nnc(-c3ccc(F)cc3)o2)cc1OC	0	0	63.1	0	0
CCN(CC(=O)Nc1ccc2c(c1)OC(F)(F)O2)Cc1nc2ccccc2c(=O)[nH]1	0	-	91.6	0	88.2
COc1ccccc1-c1cc(C2CC2)nc(N)c1C#N	0	0	0	0	80
CCN(CC)C(=O)C1CCCN(Cc2ccccc2F)C1 (stereo not drawn)	0	0	0	0	0
O=C(Cn1nnc2c(cnn2-c2ccccc2)c1=O)N1CCN(c2ccccc2F)CC1	0	0	0	0	0
Cc1cc(C)c2oc(-c3ccc(Cl)c(NC(=O)c4ccc(C#N)cc4F)c3)nc2c1	0	0	0	0	0
O=C(CSc1nnc(Cn2c(=O)sc3ccccc32)n1-c1ccccc1)Nc1nccs1	0	0	67.9	0	0
COc1ccc(S(=O)(=O)NCc2ccccc2)cc1	0	0	0	0	96.6
CCCCN1C(=O)C(O)(CC(=O)c2c(C)n[nH]c2C)c2cc(Br)ccc21 (stereo not drawn)	0	0	0	0	81
CSc1nc2ccccc2cc1/C=C(\C#N)c1cccc(Cl)c1	0	0	0	0	0
CO/N=C(/CNC(=O)c1ccc(Cl)cc1Cl)c1ccc(Cl)cc1	0	0	0	0	62
Cc1ccc(NC(=O)c2sccc2SCc2cccc(C(F)(F)F)c2)cc1	0	-	73.6	0	69.1
O=C(c1cccc(Cl)c1)N1CCN(C(=O)c2ccco2)CC1	0	0	0	0	0
CCCOC(=S)N/C(=N\S(=O)(=O)c1ccccc1)c1ccccc1	0	0	67	0	0
SMILES	CYP2C9 activ	PLAP act	CYP2C9 inhib	CYP2C19 activ	CYP2C19 inh
CCCC(=O)Nc1ccc(C(=O)NNC(=O)COc2ccc(Br)c(C)c2)cc1	0	0	0	0	0
CC(=O)c1ccc(NS(=O)(=O)Cc2ccccc2)cc1	0	0	97	0	93
COc1ccc(N(CC(=O)NCC2CCCO2)S(=O)(=O)c2c(C)noc2C)cc1 (stereo not drawn)	0	0	0	0	0
CC(=O)Oc1c(S(=O)(=O)c2ccc(C)cc2)c(C)nn1-c1ccccc1	0	0	78.1	0	0
O=C(Nc1nnc(C(F)(F)F)s1)c1ccc(N2C(=O)C3C4C=CC(C4)C3C2=O)cc1 (stereo not drawn)	0	0	0	0	0
N/C(=N\OC(=O)C1CCCCC1)c1cccnc1	0	0	0	0	0
O=C(N=Nc1c(O)[nH]c2ccc(Br)cc12)c1ccccc1-n1cccc1	0	0	64.4	0	0
CC1Cc2ccccc2N1C(=O)CCNS(=O)(=O)c1cccc2nsnc12 (stereo not drawn)	0	0	0	0	88
CC(C)(Oc1ccc(Br)cc1)C(=O)N1CCc2ccccc21	0	0	0	0	0
CCOc1ccc(S(=O)(=O)N2CCN(c3ccc(C)cc3C)CC2)cc1	0	0	80	0	54
Cc1ccc(N2CCN(C(=O)c3ccccc3F)CC2)c(C)c1	0	0	89	0	100
CCCC(=O)Nc1nnc(COC)s1	0	0	0	0	0
COc1ccccc1CN(CC(=O)NCc1ccco1)C(=O)CNS(=O)(=O)c1ccc(C)cc1	0	0	0	0	0
COC(=O)c1ccc(-c2nc(-c3ccc(Br)o3)no2)cc1	0	0	0	0	0
CN(C)/C=C(\C#N)C(=O)Nc1ccc(F)cc1	0	0	0	0	0
COc1cc(C2C(C(C)=O)=C(O)C(=O)N2CCc2c[nH]c3ccccc23)ccc1O (stereo not drawn)	0	0	63.7	0	0
CC12CC(c3ccccc3O1)N(C(=O)c1ccco1)C(=S)N2c1ccc(F)cc1 (stereo not drawn)	0	0	0	0	62.7
Cc1cc(C)cc(NC(=O)CN2CCN(c3ncccn3)CC2)c1	0	0	0	0	0
O=S(=O)(C=C(c1ccccc1)c1ccccc1)c1ccccc1	0	0	0	0	65.9
O=C(NC1=NCCS1)c1nc(-c2ccccc2)n(-c2ccccc2)n1	0	0	0	0	0
CCOC(=O)/C(N=Nc1ccc(F)cc1)=C(/O)c1ccc([N+](=O)[O-])cc1	0	0	0	0	0
COc1ccc(C(CNC(=O)COc2ccccc2C#N)N2CCOCC2)cc1 (stereo not drawn)	0	0	60	0	0
CC1CCC2C(C1)c1sc(=O)[nH]c1SC2(C)C (stereo not drawn)	0	0	0	0	0
CCN(CC)C(=O)C1CCCN(Cc2ccc(F)c(F)c2)C1 (stereo not drawn)	0	0	0	0	54.6
CCOC(=O)c1oc2ccc3c(c2c1C)C(=O)CC1(CCN(C(=O)OCC)CC1)O3	0	0	51	0	52
N#Cc1ccc(-c2csc(NNC(=O)c3ccccc3)n2)cc1	0	0	0	0	0
O=C(CN1C(=O)CCSc2ccccc21)Nc1cccc(F)c1	0	0	66.7	0	78.4

Source: PubChem BioAssay (Sanford-Burnham Center for Chemical Genomics)
